Test results reported in PubChem BioAssay AID1345083 (National Center for Advancing Translational Sciences (NCATS), 2018).
Among all 94,000 compounds or so, about 6,200 (6.6%) were called active. Inconclusive results (about 31%) are left out. Calls follow the shape of the dose curve; as a rule, active = well fitted inhibition curve with a large enough effect; inconclusive = small, poorly fitted or top-dose-only effect; inactive = flat fitted curve, though single readings scatter. What follows is part of a selection rich in actives, with near analogues and random picks from the rest. A call without a number means that no potency is given here.

Experiment: Cytotoxic Profiling in HEK 293 Cell Line of Diverse Libraries Using Quantitative High-Throughput Screening; also: nearly all actives have a fitted effect of over 60% in size
Conditions: HEK 293 viability, ATP luminescence (CellTiter-Glo), 48-72 h; series mostly up to 115 µM
Excerpt: Cell-based phenotypic screening is a commonly used approach to discover biological pathways, novel drug targets, chemical probes and high-quality hit-to-lead molecules. Many hits identified from high-throughput screening campaign are ruled out through a series of follow-up potency, selectivity/specificity, and cytotoxicity assays. Prioritization of molecules with little or no cytotoxicity for a more in-depth downstream evaluation influence the future direction of projects, so cytotoxicity profiling of the screening libraries at early stage is essential for increasing the likelihood of candidate success. In this study, we analyzed results from a cell-based cytotoxicity screening campaign, comprising nearly 10,000 compounds in NCATS annotated libraries, and over 100,000 compounds in a diversity library, evaluated in four normal cell lines (HEK 293, NIH 3T3, CRL-7250 and HaCat) and a cancer cell line (KB 3-1, a HeLa subline) with overall screening outcomes, hit rates, pan-activity and selectivity. For the annotated library, we also examined the primary targets and mechanistic pathways regularly associated with cell death. To our knowledge, this is the first study to use high-throughput screening to profile large libraries for cytotoxicity assessment in both normal and cancer cell lines. In summary, the results generated here constitutes a valuable resource for the scientific community and provides insight on identifying cytotoxic compounds with particular mechanisms of action, and prioritizing compounds with suitable cytotoxicity profile for further evaluation.
HEK 293 cells were seeded into white 1536-well plates using a Multidrop Combi peristaltic dispenser (ThermoFisher, Waltham, MA) at a density of 250 cells/well in 5 uL of medium respectively. A pintool (Kalypsys) was used to transfer 23 nL of compound solution to the 1536-well assay plates. After 48 or 72 hr incubation at 37 degree Celsius, 5% CO2 and 95% humidity, 2.5 uL of CellTiter-Glo (Promega) was dispensed into each well using a dispenser (Aspect Automation, St. Paul, MN) with solenoid valves (Lee Valves, Westbrook CT). Plates were left at room temperature for 10 min before imaging the ATP-coupled luminescence using a ViewLux microplate imager (PerkinElmer, Waltham, MA).
Potency is read from the fitted curve at half-maximal effect.

| Compound | Potency |
| --- | --- |
| O=C(c1cc(F)ccc1F)N1CCCC2(C1)NC(=O)N(Cc1ccccc1)C2=O (stereo unspecified) | inactive |
| CC(C)c1ccc(S(=O)(=O)N(C)CC2CCOC2)cc1 (stereo unspecified) | inactive |
| CN(C)C(=O)c1cc(-c2cccc(C(F)(F)F)c2)c2nncn2n1 | inactive |
| C[C@H]1[C@@H]2[C@@H](O)C([C@H](C)C(=O)NCCN3CCOCC3)CC[C@@]2(C)CC[C@@H]1NC(=O)c1ccccc1 (stereo partly specified) | inactive |
| CC1(c2ccccc2)N(Cc2ncccn2)C(=O)OC12CCN(CCCc1ccccc1)CC2 (stereo unspecified) | inactive |
| Cc1nn(-c2ccccc2)c2c1C(C(C)C)N(C1CN(C(=O)c3ccc(Cl)nc3)C1)C2=O (stereo unspecified) | inactive |
| COCCCNc1cc(-c2ccsc2)nc2c(C)noc12 | inactive |
| Cc1ccccc1N1Cc2c(NCC(C)(C)C)ncnc2N(C)CC1=O | inactive |
| Cc1ccccc1CNC(=O)C1CCCN(Cc2cccnc2)CCC(=O)NCC1 (stereo unspecified) | inactive |
| CCC(C(=O)NCCn1ccn2nc(-c3ccc(F)cc3)cc2c1=O)c1ccccc1 (stereo unspecified) | 20 µM (active) |
| O=c1n(CCN2CCN([S+](=O)([O-])c3ccccc3)CC2)nc2n1CCCC2 | inactive |
| COC(=O)N1CCN2C[C@@H](C(N)=O)[C@H](c3ccccc3)[C@H]2C1 | inactive |
| CC(=O)N1CCCC2(C1)CN(C)c1ccc(C(=O)NC3CC3)cc12 (stereo unspecified) | inactive |
| COC(=O)[C@@H]1Cc2ncn(Cc3ccc(Cl)cc3)c2CN1S(=O)(=O)c1ccc(C(C)=O)cc1 | inactive |
| COc1ccc(CNC(=O)c2ccc3c(c2)N(C)C2CCCCN2C3=O)c(OC)c1 (stereo unspecified) | inactive |
| CCS(=O)(=O)N1CC(F)(F)C[C@H]1c1nc(C2CC2)no1 | inactive |
| Cc1noc2c(NC3CCCCC3)cc(-c3ccsc3)nc12 | 89.1 µM (active) |
| CCN1CCC(N2CC[C@H](CO)[C@H](N(C)C)C2)CC1 | inactive |
| Cc1cc(C(=O)NCC2CCCN(Cc3nnc(-c4cccnc4)o3)C2)no1 (stereo unspecified) | inactive |
| O=C(c1ccc(F)cc1F)N1CCN(c2cc(-c3ccc(Cl)cc3)[nH]n2)CC1 | 39.8 µM (active) |
| COc1ccc(C(=O)N2CCCC2C(=O)N2CCCC2c2nc3ccncc3[nH]2)cc1 (stereo unspecified) | inactive |
| c1cnc2nc(C3CCCCN3)[nH]c2c1 (stereo unspecified) | inactive |
| CN1CCC(N2CCC[C@H]2c2nc(-c3ccc(OC4CCCCC4)nc3)no2)CC1 | 28.2 µM (active) |
| CC(=O)N1CCc2[nH]cnc2C12CCN(C(=O)c1ccc(=O)[nH]c1)CC2 | inactive |

| Compound | Potency |
| --- | --- |
| Cc1nn(-c2ccc(C(C)C)cc2)c(C)c1[C@@H]1C=C[C@@H](NC(=O)Nc2ccccc2)C1 | 39.8 µM (active) |
| O=C(c1cn[nH]c1-c1ccccc1)N1CCC2(CC1)CC(O)CCO2 (stereo unspecified) | inactive |
| COc1ccc(C2(C(=O)N3CCC4(CC3)NCCc3c4[nH]c4ccccc34)CC2)cc1 | 35.5 µM (active) |
| c1cc(CN2CCOC[C@H]2c2ncc(-c3ccncc3)[nH]2)ccn1 | inactive |
| CC(=O)N1Cc2ccccc2CC2(CCN(Cc3cccnc3)CC2)C1 | inactive |
| O=C(NCCc1ccccc1)c1ccc2oc(-c3cccnc3)nc2c1 | inactive |
| CCOCC(=O)N[C@@H]1c2ccccc2C2(CCNCC2)[C@H]1OC | inactive |
| Cc1nn(-c2ccc(C(C)C)cc2)c(C)c1[C@@H]1C=C[C@@H](NC(=S)NCC(C)C)C1 | 25.1 µM (active) |
| Cc1ccc(OCc2nc(C3CCN(C(=O)c4noc(C)c4CN4CCCCC4)CC3)no2)cc1 | 31.6 µM (active) |
| COc1ccc(CNC(=O)N2CCC3(CC2)CC(OCC2CC2)CCO3)cc1 (stereo unspecified) | inactive |
| CC1=C[C@@H](CN(C)CCc2ccccn2)[C@H](C(C)C)C[C@H]1Cc1nnc(-c2ccccc2F)o1 | 44.7 µM (active) |
| O=C(NCc1ccc(Cl)nc1)c1cn2c(n1)CN(C(=O)c1cccnc1)CC2 | inactive |
| O=C(c1ccc(N2CC3CC(C2)[C@H]2CCCC(=O)N2C3)nc1)N1CCCCC1 (stereo partly specified) | inactive |
| O=C(NCCc1nc(-c2ccccc2)cs1)C1NCCc2[nH]cnc21 (stereo unspecified) | inactive |
| COc1ccc(Cn2c(CN(C)S(C)(=O)=O)n[nH]c2=O)cc1 | inactive |
| Cn1nc(C(=O)N2CCC(N3C(=O)C(O)C34CCCCC4)CC2)c2ccccc21 (stereo unspecified) | inactive |
| CNC(=O)[C@@H]1C[C@@H](n2cc(CN(C)C(=O)Nc3ccc(C)c(C)c3)nn2)CN1 | inactive |
| NC(=O)[C@H](CCC(=O)O)NC(=O)[C@@]1(O)C[C@@H](O)[C@H](O)[C@@H](NS(=O)(=O)c2cccc(C(F)(F)F)c2)C1 | inactive |
| COC(=O)c1cccc2nc([C@H]3CCN(Cc4ccccc4)C3)oc12 | 79.4 µM (active) |
| C[C@@H](NC(=O)C1=C[C@@H](NC(=O)CC2(CC(=O)O)CCCC2)[C@@H](O)[C@H](O)C1)C(N)=O | inactive |
| Cc1ccc(N2Cc3c(NCC4CC4)ncnc3N(C)CC2=O)cc1 | inactive |
| O=C(NC1CCN(c2cc(C(F)(F)F)ncn2)CC1)c1ccc(F)cc1 | inactive |
| COCCNC(=O)C(C)[C@@H]1CC[C@@]2(C)CC[C@H](NC(=O)c3ccccc3)[C@@H](C)[C@@H]2[C@H]1O (stereo partly specified) | inactive |
| CN1C[C@@H](NC(=O)c2ccccc2)C[C@H]1c1nc(-c2ccccc2)no1 | inactive |

| Compound | Potency |
| --- | --- |
| Cc1ncsc1CCC(=O)N[C@@H]1COCC[C@@H]1Oc1cccc(F)c1 | inactive |
| CC(C)Cc1cc(CNc2nc(C(C)(C)C)nc3c2cnn3C)no1 | 35.5 µM (active) |
| CCn1cc(C(=O)N2C[C@@H](COCC3CC3)[C@H](c3ccccn3)C2)cn1 | inactive |
| O=C(c1ccc(F)cc1)N1CCC(N2CC3CC(C2)[C@H]2CCCC(=O)N2C3)CC1 (stereo partly specified) | inactive |
| Cc1noc(C)c1[S+](=O)([O-])N1CCCC(C(=O)N2CCC(c3ccccc3)CC2)C1 (stereo unspecified) | 44.7 µM (active) |
| O=C1CC2(CCN(C(=O)c3ccccc3)C2)Nc2ccccc2N1 (stereo unspecified) | inactive |
| COC(=O)NC1CCCN(c2ccc3nnc(C)n3n2)C1 (stereo unspecified) | inactive |
| CC(C)Oc1cccc(-c2n[nH]c3c2CC(=O)N(Cc2ccccc2)C3)c1 | inactive |
| CCn1cnnc1CC1CCN(C(=O)c2cc(-c3ccc(F)cc3)nc3ccccc23)CC1 | inactive |
| O=S(=O)(Cc1cccc(F)c1)N1CCC(C2CCNC2)CC1 (stereo unspecified) | inactive |
| O=C(Nc1cccc(C(F)(F)F)c1)O[C@@H]1CO[C@H]2[C@@H]1OC[C@@H]2Nc1nccc(-c2ccc3c(c2)OCO3)n1 | 50.1 µM (active) |
| CC1=NS(=O)(=O)N(Cc2ccc(Cl)cc2)C=C1C(=O)O | inactive |
| CC(C)NC(=O)N1CCCC1c1noc(COc2ccc(F)cc2)n1 (stereo unspecified) | inactive |
| COc1cc(NC(=O)C2Cn3cccc3C(=O)N2)cc(OC)c1 (stereo unspecified) | inactive |
| COc1ccc(CN2CCc3ncc(C(=O)NCCOc4ccccc4)n3CC2)cn1 | inactive |
| O=C(c1ccn[nH]1)N1CCC[C@H](n2c(=O)n(CC3CC3)c3cccnc32)C1 | inactive |
| OCc1cccc(-c2cc(C3=CCOCC3)c3cncn3c2)c1 | inactive |
| COc1ccc(CC(=O)NC2CCCc3c2[nH]c2ccccc32)cc1 (stereo unspecified) | 35.5 µM (active) |
| CCC(=O)N1CCC(c2nc(C3CCOCC3)no2)C1 (stereo unspecified) | inactive |
| COCCn1c(=O)n([C@H]2CCCN(C(=O)c3ccccc3F)C2)c2ncccc21 | inactive |
| COCCNC(=O)C1CCCN(Cc2cccc(-c3cccs3)c2)C1 (stereo unspecified) | inactive |
| N#Cc1cccc(-c2c(C(=O)NCc3ccc(F)cc3)nc3sccn23)c1 | inactive |
| O=C(Nc1cccnc1)O[C@H]1COCCN(c2nc3ccccc3s2)C1 | inactive |
